Assay outcomes as filed in PubChem BioAssay.
Rows were chosen to be rich in hits. Some 5.3% of all compounds tested hit in one or more screens of this group.
12-hLO inh: qHTS Assay for Inhibitors of 12-hLO (12-human lipoxygenase); AID 1452, 2008; purified 12-hLO, xylenol orange hydroperoxide absorbance; hit rate 0.12% among 150,000; Potency, µM (titrated, usually from 57.1 µM), without a hit: top-dose activity change, negative = inhibition, most hits filed as inhibitors; further: potency means the concentration at half of the fitted maximal effect; nearly all actives have a fitted effect of over 55% in size
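Purified human 12hLO (150 nM final) was preincubated with compounds for 15 min at room temperature in 25 mM Hepes pH 7.0, 0.01% Triton X-100, then reacted with 40 uM arachidonic acid for 30 min. Hydroperoxide was detected with ferrous iron/xylenol orange.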
HPGD block: qHTS Assay for Inhibitors of HPGD (15-Hydroxyprostaglandin Dehydrogenase). 15-hydroxyprostaglandin dehydrogenase [NAD(+)] (Homo sapiens), P15428. purified HPGD, NADH fluorescence kinetic, PGE2 substrate. Potency, µM, inactives show at the top dose activity change, negative = inhibition, hits mostly inhibitors. hit rate 4.3% among 150,000; active means well fitted inhibition curve with a large enough effect, not every such curve was filed as active; inconclusive means small, poorly fitted or top-dose-only effect, or another doubt; inactive means no such curve, though single readings can be large or run the other way; further: potency means the concentration at half of the fitted maximal effect
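20 nM HPGD preincubated 15 min at room temperature with compound in 50 mM Tris-HCl pH 8, 0.01% Tween 20. Started with 1 mM NAD+ and 30 uM prostaglandin E2; NADH fluorescence (360/450 nm) read 5 times over 30-s intervals, last minus first.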
15-hLO-2 inh: qHTS Assay for Inhibitors of 15-hLO-2 (15-human lipoxygenase 2); purified 15hLO-2, xylenol orange hydroperoxide absorbance; Potency, µM (top dose mostly 57.1 µM), for inactives: at the top dose activity change, negative = inhibition, actives largely listed as inhibitors; hit rate 0.56% among 110,000; further: potency means the concentration at half of the fitted maximal effect; nearly all actives have a fitted effect of over 60% in size
Target sequence (O15296 whole entry, looked up): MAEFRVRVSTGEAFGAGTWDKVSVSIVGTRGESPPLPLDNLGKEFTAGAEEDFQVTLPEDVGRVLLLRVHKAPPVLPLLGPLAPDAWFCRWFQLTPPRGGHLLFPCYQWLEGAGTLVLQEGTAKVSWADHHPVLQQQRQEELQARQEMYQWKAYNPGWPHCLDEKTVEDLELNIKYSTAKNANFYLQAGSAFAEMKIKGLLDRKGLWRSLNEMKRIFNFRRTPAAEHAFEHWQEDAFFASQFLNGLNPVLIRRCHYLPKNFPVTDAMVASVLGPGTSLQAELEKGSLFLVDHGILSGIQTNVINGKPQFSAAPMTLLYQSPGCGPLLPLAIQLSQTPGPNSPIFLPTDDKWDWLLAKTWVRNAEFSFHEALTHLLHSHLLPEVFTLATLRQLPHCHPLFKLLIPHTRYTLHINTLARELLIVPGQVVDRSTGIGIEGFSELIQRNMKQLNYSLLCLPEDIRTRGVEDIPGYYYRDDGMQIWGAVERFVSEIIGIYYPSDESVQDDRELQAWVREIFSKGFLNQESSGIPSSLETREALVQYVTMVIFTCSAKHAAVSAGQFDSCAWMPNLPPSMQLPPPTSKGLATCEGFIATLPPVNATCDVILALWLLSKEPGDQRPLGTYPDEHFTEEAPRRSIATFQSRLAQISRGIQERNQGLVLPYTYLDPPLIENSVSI
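Enzyme 50 nM, AA 45 uM, 25 mM Hepes pH 7.5 + 0.01% Triton X-100; cpd preinc 15 min RT, rxn 90 min RT; stop/detect with 200 uM XO + 300 uM Fe(II) in 50 mM H2SO4, 30 min; A573/A405.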
IMPase cell inh: qHTS Assay for Identifying the Cell-Membrane Permeable IMPase Inhibitors | Inositol monophosphatase 1 (Rattus norvegicus), P97697 | 120,000 tested, under 10 active | inhibition (IP1 accumulation), % at 46.1 µM | CHO-M1 cells, IP1 accumulation, HTRF TR-FRET ratio; active means well fitted curve in the direction sought with a large enough effect in the signal ratio, not every such curve was filed as active; inconclusive means small, poorly fitted or top-dose-only effect, or a change in a side signal; inactive means no such curve, though single readings can be large or run the other way; the % refers to the signal ratio;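 further: cells stimulated with carbachol in lithium chloride buffer; plate controls were DMSO basal wells for no effect and reference inhibitor wells for full effect; higher means more IMPase inhibition seen as more IP1 and lower FRET ratio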
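Seeded CHO-M1 cells were dosed with compound at up to 46 uM, stimulated with carbachol for 30 min, then lysed in IP-One detection reagents. Higher IP1 lowers the TR-FRET signal.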
PNC inhibitor: High Content Assay for Compounds that inhibit the Assembly of the Perinucleolar Compartment | activity change (PNC), negative = inhibition, % at 10 µM | AID 2417, 2010 | PC3M PTB-GFP, PNC prevalence imaging, 16 h; active compounds read low | hit rate 3.1% among 140,000;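 active means readout at or below -70, meaning at least 70% loss of cells showing the perinucleolar compartment, a nuclear body marking cancer cells; inconclusive means readout between -30 and a set limit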;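 further: plate controls were DMSO wells for no effect and camptothecin positive control wells for full effect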
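Compounds are pinned in duplicate onto adhered PC3M cells stably expressing GFP-tagged PTB and incubated 16 h at 37 C. Cells are then fixed, nuclei stained with Hoechst, and PNC-positive cells counted.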
IMPase Li inh: qHTS Assay for Identifying the Cell-Membrane Permeable IMPase Inhibitors: Potentiation with Lithium; CHO-M1 cells, IP1 TR-FRET (IP-One), carbachol + lithium; Potency, µM (titrated, usually from 59.4 µM), inactives show at the top dose activity, negative = IMPase inhibition, usual class: inhibitors; hit rate 0.35% among 210,000; AID 1457, 2008;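 further: IP1 builds up when IMPase is blocked and the TR-FRET signal falls; potency means the concentration at half of the fitted maximal effect; plate controls were basal vehicle for no effect and high inhibitor control for full effect; nearly all actives have a fitted effect of over 50% in size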
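Lithium-sensitised IP1 accumulation assay; M1-expressing CHO cells treated 30 min at 37C with compound. Competitive antibody detection by time-resolved FRET followed a 10 min room-temperature lysis step.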
An asterisk follows results filed as active; ? = inconclusive; nt = no result shown; [ ] = dose if it differs, or a comment. Unless noted, the call rests on the fitted dose curve; in most records, active means well fitted curve in the direction sought with a large enough effect; inconclusive means small, poorly fitted or top-dose-only effect, or another doubt; inactive means no such curve, though single readings can be large; an effect the other way counts as inactive or inconclusive. Unless noted, on the % scale 0 is the no-effect control and ±100 the full control effect.

SMILES	12-hLO inh	HPGD block	15-hLO-2 inh	IMPase cell inh	PNC inhibitor	IMPase Li inh
Cc1ccc2c(c1)c(N=NC(N)=O)c(O)n2C	nt	nt	nt	nt	nt	15%
O=C(NCCC1=CCCCC1)C(=O)NCC1OCCCN1S(=O)(=O)c1ccc(F)cc1 (stereo not drawn)	nt	nt	nt	nt	nt	2%
O=C(Nc1ccccc1Br)C1CCC(=O)N1Cc1ccccc1Cl (stereo not drawn)	2%	0%	-1%	1	?	-2%
Cc1nc([N+](=O)[O-])cn1Cc1cccc([N+](=O)[O-])c1	nt	nt	nt	nt	nt	7%
O=C(COc1ccc(Cl)cc1)N1CCN(c2ncccn2)CC1	-5%	1%	6%	2	-11	8%[38.3 µM]
COc1ccc(-n2c(C)nc3cc(C(=O)N4CCOCC4)ccc32)cc1	6%	2.2µM*	-1%	10	?	23%[38.3 µM]
Cc1cnc(CNc2ncncc2-c2ccc3c(c2)OCO3)cn1	nt	nt	-12%	nt	nt	3%
CC1(C)CC(NC(=O)c2ccc3c(c2)OCO3)CC(C)(C)N1	-1%	-28%	5%	-8	-1	1%[38.3 µM]
O=c1[nH]c(-c2ccco2)nc2sc3c(c12)CCCC3	-6%	?	nt	nt	-116*	5%
COC(=O)c1ccc(CNCC(=O)Nc2ccc(C(=O)OC)cc2)cc1	2%	28µM*	nt	nt	17	-4%
CCC1CCC2(CC1)NNC(=S)NN2	-12%	10µM*	?	-4	-25	8%[38.3 µM]
COc1cc(C(=O)CSc2nncn2C)cc(OC)c1OC	-5%	-20%	6%	2	-111*	0%[38.3 µM]
CCOC(=O)c1ccccc1NC(=O)c1ccc(NS(C)(=O)=O)cc1	1%	16µM*	0%	-5	-24	21%[38.3 µM]
N#Cc1cc2c([nH]c1=S)CCCCCC2	?	7.9µM*	25µM*	-3	-10	-15%[38.3 µM]
COc1cc([N+](=O)[O-])ccc1NC(=S)Nc1cc(C(=O)OC(C)C)cc(C(=O)OC(C)C)c1	-3%	-27%	nt	-5	-24	5%
O=C(c1ccccc1)c1cc([N+](=O)[O-])ccc1N1CCOCC1	-3%	-7%	nt	-7	-112*	7%
CCOC(=O)C1=C(C)N=C2c3ccccc3C(=O)C2C1c1ccc(Cl)cc1 (stereo not drawn)	-12%	-6%	-14%	11	-30	20%[38.3 µM]
O=C(NC(=S)Nc1ccccc1)c1ccc(-c2ccccc2)cc1	0%	-15%	nt	nt	-7	-2%
CNc1nc(-c2ccccc2)[n+](-c2ccc(C)cc2)s1	?	nt	nt	0	39	nt
Cc1ccc(S(=O)(=O)NC(=O)Nc2ncc3c(n2)CC(c2ccco2)CC3=O)cc1 (stereo not drawn)	4%	1%	nt	1	-97*	4%
Cc1nc([N+](=O)[O-])c(Sc2nc3ccc([N+](=O)[O-])cc3[nH]2)n1Cc1ccccc1	-13%	?	nt	-6	?	13%
O=C(CSc1nccn1-c1ccccc1)c1ccc(Cl)cc1	1%	-13%	-15%	13	-100*	13%[38.3 µM]
O=[N+]([O-])c1cccc(/C=N/n2c(COc3ccccc3)n[nH]c2=S)c1	?	4µM*	?	5	-3	32%[38.3 µM]
COC(=O)c1ccc(NC(=O)CNCc2ccncc2)cc1	-2%	0%	nt	nt	-19	-6%
CCCOC(=O)c1ccc(Oc2cn[nH]c2-c2ccc(OCC)cc2O)cc1	-26%	-18%	-14%	10	-117*	-8%[38.3 µM]
SMILES	12-hLO inh	HPGD block	15-hLO-2 inh	IMPase cell inh	PNC inhibitor	IMPase Li inh
CNC(=O)NC(=O)CSc1nc(-c2cccs2)c(C#N)c(=O)[nH]1	nt	nt	nt	nt	nt	5µM*
COc1cc2c(cc1OC)C1(CCCC1)CNC2C (stereo not drawn)	2%	-5%	nt	-7	-20	8%
N#C/C(=C\c1ccc(O)c(O)c1)C(=O)NCCCc1ccccc1	?	32µM*	?	10	8	12%
Fc1cccc(-c2cc3nc4c(c(N5CCOCC5)n3n2)CCCC4)c1	-3%	?	5%	11	-91*	17%[38.3 µM]
COc1ccc(CCNC2=C(Cl)C(=O)N(CCc3ccccc3)C2=O)cc1OC	-11%	-20%	-1%	4	-20	49%[38.3 µM]
OC(CN1CCNCC1)Cn1c2ccc(Br)cc2c2cc(Br)ccc21 (stereo not drawn)	2%	-9%	50%	nt	nt	8%
COc1cc(C(=O)NC(=S)N(C)Cc2ccccc2)cc(OC)c1OC	nt	nt	nt	nt	nt	2%
Cc1c(NC(=O)/C(C#N)=C/c2ccc(-c3cccc(Cl)c3)o2)c(=O)n(-c2ccccc2)n1C	-14%	18µM*	nt	1	-26	12%
CCCSc1nc(C)c(-c2csc(C(C#N)=C3CCCC3)n2)cc1C#N	-24%	-29%	10µM*	?	?	3%[38.3 µM]
CCSc1nnc(NC(=O)c2cccc(OCc3c(C)noc3C)c2)s1	0%	25µM*	-7%	5	-111*	-1%[38.3 µM]
N#CC1=C(N)C(C#N)(C#N)[C@H](c2ccncc2)[C@H]2CC3(CC=C12)OCCO3	-2%	nt	-4%	12	-98*	nt
O=C(/C=C\c1ccco1)Nc1cc([N+](=O)[O-])ccc1F	-3%	1%	nt	nt	-134*	-13%
Cc1ccc(-c2[nH]c3ccccc3c2SCCNC(=O)c2cc3ccccc3oc2=O)cc1	-3%	-6%	nt	nt	67	23%
CSc1ccc(-c2nc3ncccn3c2Nc2ccc(C)c(C)c2)cc1	nt	nt	nt	-4	nt	nt
O=C1Nc2ccc(S(=O)(=O)N3CCCC3)c3cccc1c23	2%	-22%	-3%	0	-10	-12%[38.3 µM]
COc1ccc(NC(=O)/C(C#N)=C/c2ccc(OCc3ccccc3F)cc2)cc1	-2%	-6%	nt	nt	55	10%
COC(=O)C1=C(C)NC(C)=C(C(=O)OCCNCc2ccccc2)C1c1cccc([N+](=O)[O-])c1 (stereo not drawn)	1%[0.00818 µM]	-22%	45%[0.0915 µM]	nt	nt	16%
O=[N+]([O-])c1cccc(C=Nc2cc3c(cc2Br)OCCO3)c1	4%	-7%	nt	1	?	-12%
N#C/C(=C/c1ccccc1[N+](=O)[O-])c1nnc2n1CCCCC2	0%	2.5µM*	nt	-4	?	-1%
CC(C)OC(=O)C1C(=O)CC(C)(O)C(C(=O)OC(C)C)C1c1ccc(F)cc1 (stereo not drawn)	1%	-2%	1%	11	23	0%[38.3 µM]
Oc1cccc(O)c1O	8%	10µM*	19%	nt	nt	20%
